# Source: PubChem
# Dicer processing – blocks human Dicer maturation of pre-miR-21; Q9UPY3; cat-ELCCA pre-miR-21 Dicer processing, chemiluminescence; stronger effect = higher value; z-score at 25 µM; actives 6% (n = 47,000); in the data active means z-score above about 3, passing the limit was not always enough;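 further: plate controls were vehicle for no effect and no enzyme for full effect; higher signal means more uncleaved substrate so more Dicer inhibition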
# Target sequence (Q9UPY3 whole entry, looked up): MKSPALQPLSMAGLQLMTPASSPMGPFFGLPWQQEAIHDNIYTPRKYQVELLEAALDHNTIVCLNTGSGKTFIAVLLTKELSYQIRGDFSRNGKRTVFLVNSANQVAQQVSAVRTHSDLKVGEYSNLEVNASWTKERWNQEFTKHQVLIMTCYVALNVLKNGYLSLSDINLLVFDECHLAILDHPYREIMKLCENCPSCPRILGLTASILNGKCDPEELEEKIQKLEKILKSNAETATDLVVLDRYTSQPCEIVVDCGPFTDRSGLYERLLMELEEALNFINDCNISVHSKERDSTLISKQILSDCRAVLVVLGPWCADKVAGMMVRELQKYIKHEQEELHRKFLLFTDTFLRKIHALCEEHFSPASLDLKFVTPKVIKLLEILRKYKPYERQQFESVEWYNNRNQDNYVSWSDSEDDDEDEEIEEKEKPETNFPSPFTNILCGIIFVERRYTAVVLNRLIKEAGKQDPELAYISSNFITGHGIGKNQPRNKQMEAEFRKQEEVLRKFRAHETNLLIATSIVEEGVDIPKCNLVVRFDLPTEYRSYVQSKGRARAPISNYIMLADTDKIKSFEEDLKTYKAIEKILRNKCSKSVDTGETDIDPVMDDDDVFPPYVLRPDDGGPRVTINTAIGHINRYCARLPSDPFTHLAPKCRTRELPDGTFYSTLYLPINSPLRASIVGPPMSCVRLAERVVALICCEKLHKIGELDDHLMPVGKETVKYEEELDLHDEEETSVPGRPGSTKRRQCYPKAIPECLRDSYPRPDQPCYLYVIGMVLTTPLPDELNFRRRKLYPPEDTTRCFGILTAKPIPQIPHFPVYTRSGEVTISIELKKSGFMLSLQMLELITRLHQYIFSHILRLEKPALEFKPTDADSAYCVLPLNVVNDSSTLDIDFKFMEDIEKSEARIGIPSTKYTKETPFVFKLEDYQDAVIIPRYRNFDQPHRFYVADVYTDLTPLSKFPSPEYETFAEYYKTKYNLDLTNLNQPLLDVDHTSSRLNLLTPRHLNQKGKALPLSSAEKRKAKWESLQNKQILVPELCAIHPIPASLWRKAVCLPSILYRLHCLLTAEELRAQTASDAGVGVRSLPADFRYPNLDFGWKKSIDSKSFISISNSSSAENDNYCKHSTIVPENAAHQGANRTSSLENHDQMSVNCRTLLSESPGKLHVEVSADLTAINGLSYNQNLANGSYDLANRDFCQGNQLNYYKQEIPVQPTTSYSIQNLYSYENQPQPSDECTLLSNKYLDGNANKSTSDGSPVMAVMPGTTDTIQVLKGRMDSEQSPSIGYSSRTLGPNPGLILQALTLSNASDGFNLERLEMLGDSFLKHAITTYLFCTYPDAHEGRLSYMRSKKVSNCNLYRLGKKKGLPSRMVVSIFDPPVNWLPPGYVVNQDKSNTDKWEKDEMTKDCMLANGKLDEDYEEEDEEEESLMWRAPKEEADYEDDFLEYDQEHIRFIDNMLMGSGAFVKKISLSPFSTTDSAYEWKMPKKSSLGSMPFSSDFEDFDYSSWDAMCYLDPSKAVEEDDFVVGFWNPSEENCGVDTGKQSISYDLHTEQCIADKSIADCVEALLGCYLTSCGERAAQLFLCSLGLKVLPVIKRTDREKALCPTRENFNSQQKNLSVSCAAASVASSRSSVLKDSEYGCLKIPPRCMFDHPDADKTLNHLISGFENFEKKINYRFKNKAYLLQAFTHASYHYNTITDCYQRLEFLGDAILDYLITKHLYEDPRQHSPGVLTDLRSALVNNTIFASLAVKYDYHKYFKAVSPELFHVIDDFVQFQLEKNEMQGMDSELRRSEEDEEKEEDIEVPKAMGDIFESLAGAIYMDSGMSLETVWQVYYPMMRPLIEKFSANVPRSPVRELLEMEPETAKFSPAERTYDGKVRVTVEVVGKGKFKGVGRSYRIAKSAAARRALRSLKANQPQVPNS
# Active calls of the source: *. The entries come from a sample that favours hits as a whole.
SMILES,Dicer processing
Nc1cccc(-c2nc3ccc(N)cc3s2)c1,1.73
C=C(C)c1cccc(C(C)(C)NC(=O)NCCc2ccc(S(N)(=O)=O)cc2)c1,3.89*
FC(F)(F)c1cccc(Nc2cc(-c3ccccc3)nc3ncnn23)c1,0.54
COC(=O)C1=C(C)NC2=C(C(=O)c3ccccc32)C1c1cccs1 (centres undefined),-6.28
Nc1ccc(SC(C[N+](=O)[O-])c2ccccc2C(F)(F)F)cc1 (centres undefined),-9.45
CN(C)S(=O)(=O)c1ccc(C(=O)Nc2nc3ccccc3c3nc4ccccc4n23)cc1,0.84
CCOc1cc(C(F)(F)F)cnc1C#N,-0.47
Cc1ccc2c(c1)-c1cc(C)nn1C(c1cc(C)ccc1O)N2 (centres undefined),1.01
Nc1ccc(Nc2ccc(N)cc2S(=O)(=O)O)cc1,43.7*
CN(C)c1ccc(/C=C2\C(=O)Nc3ccccc32)cc1,-1.35
COC(=O)c1cnn2c(C(F)F)cc(-c3ccc(C)cc3)nc12,-1.49
O=C1NC(=S)S/C1=C/c1ccc(Sc2ccc(Cl)cc2)c([N+](=O)[O-])c1,5.2*
CC(C)n1c(CN2CCN(c3ccccc3)CC2)nc2c1c(=O)n(C)c(=O)n2C,-1.63
COc1ccc(-c2c(C)n[nH]c2C)c(C(=O)O)c1,0.3
Cc1oc2ccc(NS(=O)(=O)c3ccc(Cl)cc3)cc2c1C(=O)OC(C)C,1.67
COc1ccc(-c2cc(-c3ccccc3)n3ncnc3n2)cc1,-0.22
CC(C)(C)c1nc(Sc2ncc([N+](=O)[O-])s2)n[nH]1,-0.31
COc1ccc(-c2nc(-c3ccc(Cl)cc3)no2)cc1,4.19*
CCOC(=O)c1c[nH]c2ccc(C)cc2c1=O,0.68
N=C(N)c1ccc(Cl)cc1,3.74*
Cc1ccc(C2C3=C(CC(C)(C)CC3=O)NC3=C2C(=O)CC(C)(C)C3)cc1,4.62*
COC(=O)c1ccc(Cn2nc(C)c([N+](=O)[O-])c2C)o1,1.11
Cn1c(-c2ccccc2O)n[nH]c1=S,-0.26
CCO/C=C(\C#N)S(=O)(=O)c1ccc(Cl)cc1,1.74
CC(=O)OC[C@@H](OC(C)=O)[C@@H](OC(C)=O)[C@@H](OC(C)=O)C(N)=O,-1.77
SMILES,Dicer processing
COc1cccc2c1OC(C(C)C)N1N=C(c3cc(Cl)ccc3O)CC21 (centres undefined),1.11
O=C1NC(=S)N/C1=C/c1cccs1,4.08*
CSc1ccc(CN2CCN(S(=O)(=O)c3ccc(C)cc3)CC2)cc1,-2.06
CSc1nc(/N=C/N(C)C)n(-c2cc(C(F)(F)F)cc(C(F)(F)F)c2)n1,-0.09
COc1ccc(Br)cc1C1Nc2ccccc2-c2nnc(SC)nc2O1 (centres undefined),0.68
Cc1ccc(F)cc1NC1OC(=O)c2ccccc21 (centres undefined),-1.45
CC1=C(C(=O)OCCc2ccccc2)C(c2ccc(C)cc2)C2=C(CCCC2=O)N1 (centres undefined),0.5
Cc1cccc(Cn2nc(C(C)(C)C)cc2-c2nnc(SCC(=O)c3ccccc3)o2)c1,41.2
O=C(NCc1ccc(F)cc1)c1nc2c(nnn2CC2CCCO2)c(=O)[nH]1 (centres undefined),3.1*
O=C(NCC1CCCO1)c1ccc(COc2ccc(F)cc2)o1 (centres undefined),2.92
CSc1nn(-c2ccccc2)cc1/C(N)=N/OC(=O)Nc1ccc(Cl)cc1,-4.88
CN(C)N1C(=O)c2cccc3c(Br)ccc(c23)C1=O,-0.08
O=C(Nc1ccc(N2CCOCC2)cc1)c1cc2cc(Cl)ccc2[nH]1,4*
O=C(O)CCCC(=O)Nc1ccn(-c2ccccc2)n1,0.09
CC1(C)CC(=O)C=C(Nc2ccc(F)cc2)C1,1.45
COc1ccc(/C=N/NC(=O)CC#N)cc1OC,-1.22
CCCC1CC(C)(c2csc(Cc3ccc(OCC)cc3)n2)OC1=O (centres undefined),4.89*
O=S(=O)(c1cccc(Cl)c1)N1C=CC(C(F)(F)F)=NCC1,-0.62
CCN1C(=O)C2(/C(=C(/O)c3ccc4c(c3)CC(C)O4)C(=O)C(=O)N2CCCN(C)C)c2ccccc21 (centres undefined),4.29*
Cc1coc(C)c1C(=O)CC1(O)C(=O)N(CCc2ccccc2)c2ccc(Br)cc21 (centres undefined),-0.43
COc1ccc(-c2cc3ncc(C(=O)c4cc(F)ccc4O)cn3n2)cc1,-1.57
CN(C)c1ccc(C(=O)NNC(=O)/C=C/c2ccc3c(c2)OCO3)cc1,1.94
CCn1c(SCC(=O)O)nc2ccccc21,3.11*
COC(=O)C1=C(C)NC2=C(C(=O)CC(c3ccc(OC)cc3)C2)C1c1ccc(OC)cc1 (centres undefined),-1.47
COc1ccc(-c2cnc3cc(-c4ccc(C)cc4)nn3c2N)cc1OC,-0.16
COc1ccc(C2CC(=O)c3cnc(NC4OC(=O)c5ccccc54)nc3C2)cc1OC (centres undefined),-1.26
Cc1cc(C)c2c(n1)sc1c(=O)n(/N=C/c3ccc(Cl)cc3)c(C)nc12,2.74
CCOC(=O)c1sc(SCc2ccccc2)c2c1CC(c1ccc(OC)cc1)C/C2=N\O (centres undefined),-1.25
O=c1[nH]nc(-c2ccccc2)nc1Cc1ccc(Cl)cc1,-3.24
